Measured values reported in PubChem BioAssay AID1159580 (chemical genetic matrix, 2015).
Among all 5,500 compounds or so, about 2,000 (36%) were called active. Another 18% or so got no clear call; they are omitted. Rule as the data show it: active = normalized growth mostly below about 0.91 (no sharp cut-off); inconclusive = no clear call, values can overlap the other calls; inactive = mostly above about 0.92. Some of the results follow.

Experiment: chemical genetic growth profiling, strain panel (AID 1159580);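 also: tested at 20 µM; growth read once vehicle control cultures reached saturation at 30 °C; 1 = growth at the plate median or of vehicle wells; lower values mean less growth of the strain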
Details: S. cerevisiae deletion strains, growth OD

Measured: normalized growth

CCCCCCCCCCCCCCCCCCCCCCO
inactive: locus YHR030C, strain SLT2, active compounds read low 1.08 | locus YHR079C, strain IRE1, active compounds read low 0.973 | locus YJL095W, strain BCK1, active compounds read low 0.989 | locus YJR066W, strain TOR1, active compounds read low 0.967 | locus YLR113W, strain HOG1, active compounds read low 0.965 | locus YNL183C, strain NPR1, active compounds read low 0.916 | locus YOR231W, strain MKK1, active compounds read low 0.99 | locus YPL256C, strain CLN2, active compounds read low 0.99
